These results are taken from PubChem BioAssay (NCI).

Assay [1] is described as follows: NCI Yeast Anticancer Drug Screen. Data for the rad50 strain (AID 155).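 Note: 0% = growth of vehicle-only cultures of the same strain.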 To be noted: S. cerevisiae rad50 strain growth inhibition, active compounds read high. The procedure, abridged:
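Compounds were tested on a yeast strain with an engineered DNA damage repair alteration; the reported value is growth inhibition normalised to vehicle treatment.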

Assay [2] is described as follows: NCI Yeast Anticancer Drug Screen. Data for the mec2-1 strain (AID 157). To be noted: S. cerevisiae mec2-1 strain, active compounds read high. Put shortly:
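Readout is yeast growth inhibition, normalised to vehicle-treated controls, in the mec2-1 strain exposed to compound.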

The nature of assay [3]: NCI Yeast Anticancer Drug Screen. Data for the sgs1 mgt1 strain (AID 161).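 Note: 0% = growth of cultures given vehicle only.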 The note with it: S. cerevisiae sgs1 mgt1 strain, active compounds read high. The procedure, abridged:
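Yeast cells carrying a defined DNA-repair defect were exposed to test compounds. Growth inhibition was measured relative to vehicle-treated controls.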

Assay [4] can be described thus: NCI Yeast Anticancer Drug Screen. Data for the cln2 rad14 strain (AID 165).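 Note: 0% = growth equal to vehicle treated cultures.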 To be noted: S. cerevisiae cln2 rad14 strain, active compounds read high. Put shortly: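 Relative to vehicle controls, growth inhibition of compound-treated cln2 rad14 yeast was recorded.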
Assay [5] can be described thus: NCI Yeast Anticancer Drug Screen. Data for the bub3 strain (AID 167). The note with it: S. cerevisiae bub3 mutant strain, active compounds read high. Put shortly: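 Growth of a checkpoint-deficient yeast mutant is measured after compound exposure. Values represent inhibition relative to vehicle.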
The nature of assay [6]: NCI Yeast Anticancer Drug Screen. Data for the mlh1 rad18 strain (AID 175). The note with it: S. cerevisiae mlh1 rad18 strain growth inhibition, active compounds read high. Put shortly: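 Test agents were incubated with a yeast strain of defined genotype (DNA damage repair defect). Inhibition of growth was derived by comparison with vehicle-exposed cultures.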
Where [7] appears, read: at 5.0 µM (retest, dose inferred, filed as 0.5).
Where [8] appears, read: at 50.0 µM (retest, dose inferred, filed as 5.0).

This is part of a sample that, as a whole, favours compounds with a hit. Of some 79,000 tested, about 15% had one in any assay. Values without a mark were called inactive. The source made the active and inactive calls. Cut-off read from the data, not from the text of the source: active = growth inhibition above about 70%; inactive = the rest.

As for `CC(=O)OCC1OC(N2CCc3cc([N+](=O)[O-])ccc32)C(OC(C)=O)C(OC(C)=O)C1OC(C)=O` (stereo unspecified), the growth inhibition in assay [1] (setting [7]) is 2%; in assay [1] (setting [8]) it was -4%; in assay [1] (at 50.0 µM), -15.4%; in assay [2] (setting [7]), -19%; in assay [2] (setting [8]), 20%; in assay [2] (at 50.0 µM), -1.35%. The growth inhibition is 3% in assay [3] (setting [7]); 23% in assay [3] (setting [8]); -9.2% in assay [3] (at 50.0 µM); 7% in assay [4] (setting [7]); -3% in assay [4] (setting [8]); 41.9% in assay [4] (at 50.0 µM). For the same compound, the growth inhibition in assay [5] (setting [7]) was 3%; in assay [5] (setting [8]), 1%; in assay [5] (at 50.0 µM), -3.25%; in assay [6] (setting [7]) it was 11%; in assay [6] (setting [8]), 18%; in assay [6] (at 50.0 µM), -16.8%.
Take `C=CCOCC(C)OC(=O)C(C)C` (stereo unspecified): the growth inhibition in assay [1] (setting [7]) is -162%; in assay [1] (setting [8]) it was -158%; in assay [1] (at 50.0 µM), 55.7%; in assay [2] (setting [7]) it was -46%; in assay [2] (setting [8]), -52%; in assay [2] (at 50.0 µM), -6.9%. In addition, the growth inhibition in assay [3] (setting [7]) was -63%; in assay [3] (setting [8]), -63%; in assay [3] (at 50.0 µM), 18.3%; in assay [4] (setting [7]) it was -60%; in assay [4] (setting [8]), -62%; in assay [4] (at 50.0 µM), 49%. Also, the growth inhibition in assay [5] (setting [7]) is -71%; in assay [5] (setting [8]), -78%; in assay [5] (at 50.0 µM), 11.8%; in assay [6] (setting [7]) it was -140%; in assay [6] (setting [8]) it was -117%; in assay [6] (at 50.0 µM), 63.2%.
Take `Oc1cc(Cl)cc2cc(Cl)cnc12`: the growth inhibition in assay [1] (setting [7]) was 99% (active); in assay [1] (setting [8]), 99% (active); in assay [1] (at 50.0 µM), 86.6% (active); in assay [2] (setting [7]) it was 96% (active); in assay [2] (setting [8]) it was 98% (active); in assay [2] (at 50.0 µM), 91.2% (active). Moreover, the growth inhibition was 98% (active) in assay [3] (setting [7]); 98% (active) in assay [3] (setting [8]); 84.8% (active) in assay [3] (at 50.0 µM); 97% (active) in assay [4] (setting [7]); 96% (active) in assay [4] (setting [8]); 87.7% (active) in assay [4] (at 50.0 µM). In addition, the growth inhibition in assay [6] (setting [7]) was 98% (active); in assay [6] (setting [8]), 99% (active); in assay [6] (at 50.0 µM), 82.3% (active).
Turning to `O=C1C(N=Nc2ccccc2)=C(O)C2C3C=CC(C3)C12` (stereo unspecified), the growth inhibition in assay [1] (setting [7]) is 2%; in assay [1] (setting [8]), 98% (active); in assay [1] (at 50.0 µM) it was 98.8% (active); in assay [2] (setting [7]), 0%; in assay [2] (setting [8]), 98% (active); in assay [2] (at 50.0 µM), 98.5% (active). Besides, the growth inhibition was 2% in assay [3] (setting [7]); 95% (active) in assay [3] (setting [8]); 95% (active) in assay [3] (at 50.0 µM); 1% in assay [4] (setting [7]); 98% (active) in assay [4] (setting [8]); 99.3% (active) in assay [4] (at 50.0 µM). Besides, the figures for the growth inhibition in assay [6] (setting [7]), in assay [6] (setting [8]) and in assay [6] (at 50.0 µM) were 17%, 98% (active) and 98.8% (active), respectively.
Consider `C(=C1/CNC/C(=C/c2ccccc2)C1)/c1ccccc1`, for which the growth inhibition in assay [1] (setting [7]) is 11%; in assay [1] (setting [8]), 99% (active); in assay [1] (at 50.0 µM), 99.5% (active); in assay [2] (setting [7]), 17%; in assay [2] (setting [8]), 99% (active); in assay [2] (at 50.0 µM), 99.6% (active). In addition, the growth inhibition in assay [3] (setting [7]) was 16%; in assay [3] (setting [8]), 96% (active); in assay [3] (at 50.0 µM), 99.5% (active); in assay [4] (setting [7]), 27%; in assay [4] (setting [8]), 99% (active); in assay [4] (at 50.0 µM) it was 99.2% (active). The growth inhibition in assay [5] (setting [7]) was 6%; in assay [5] (setting [8]) it was 99% (active); in assay [5] (at 50.0 µM), 99.3% (active); in assay [6] (setting [7]) it was -1%; in assay [6] (setting [8]), 97% (active); in assay [6] (at 50.0 µM) it was 99.3% (active).
Consider `Cc1cc(N)c(C)c2c1[nH]c1ccc(Br)cc12`, for which the growth inhibition is 1% in assay [1] (setting [7]); 96% (active) in assay [1] (setting [8]); 54.1% in assay [1] (at 50.0 µM); -3% in assay [2] (setting [7]); 89% (active) in assay [2] (setting [8]); 42.1% in assay [2] (at 50.0 µM). In addition, the growth inhibition is -6% in assay [3] (setting [7]); 98% (active) in assay [3] (setting [8]); 77.2% (active) in assay [3] (at 50.0 µM); -4% in assay [4] (setting [7]); 58% in assay [4] (setting [8]); 17.7% in assay [4] (at 50.0 µM). In addition, the growth inhibition in assay [5] (setting [7]) was -3%; in assay [5] (setting [8]), 95% (active); in assay [5] (at 50.0 µM) it was 87.2% (active); in assay [6] (setting [7]), 3%; in assay [6] (setting [8]) it was 98% (active); in assay [6] (at 50.0 µM), 38.5%.
For `CCOC(=O)/C(=C/c1ccc(Cl)cc1)N(CC)CC`, the growth inhibition is 16% in assay [1] (setting [7]); 15% in assay [1] (setting [8]); 64.3% in assay [1] (at 50.0 µM); -21% in assay [2] (setting [7]); 20% in assay [2] (setting [8]); 55.2% in assay [2] (at 50.0 µM). For the same compound, the growth inhibition in assay [3] (setting [7]) was 2%; in assay [3] (setting [8]), 18%; in assay [3] (at 50.0 µM), 54.3%; in assay [4] (setting [7]), 43%; in assay [4] (setting [8]), 58%; in assay [4] (at 50.0 µM), 76.2% (active). Further, the growth inhibition is 9% in assay [5] (setting [7]); 36% in assay [5] (setting [8]); 64.8% in assay [5] (at 50.0 µM); -13% in assay [6] (setting [7]); -2% in assay [6] (setting [8]); 53.1% in assay [6] (at 50.0 µM).
As for `COC(=O)c1ccc2ccccc2c1C(=O)c1ccc(F)cc1`, the growth inhibition in assay [1] (setting [7]) was -1%; in assay [1] (setting [8]), 94% (active); in assay [1] (at 50.0 µM), 96.8% (active); in assay [2] (setting [7]) it was 2%; in assay [2] (setting [8]), 96% (active); in assay [2] (at 50.0 µM), 95.5% (active). Moreover, the growth inhibition in assay [3] (setting [7]) was 4%; in assay [3] (setting [8]), 95% (active); in assay [3] (at 50.0 µM), 96.2% (active); in assay [4] (setting [7]), 11%; in assay [4] (setting [8]), 90% (active); in assay [4] (at 50.0 µM) it was 61.7%. The growth inhibition in assay [5] (setting [7]) is 25%; in assay [5] (setting [8]), 97% (active); in assay [5] (at 50.0 µM), 97.4% (active); in assay [6] (setting [7]) it was 2%; in assay [6] (setting [8]), 95% (active); in assay [6] (at 50.0 µM) it was 95% (active).
On to `N#Cc1ccccc1NC1OCC(O)C(O)C1O` (stereo unspecified), for which the growth inhibition is -149% in assay [1] (setting [7]); -139% in assay [1] (setting [8]); 0.45% in assay [1] (at 50.0 µM); -45% in assay [2] (setting [7]); -45% in assay [2] (setting [8]); -3.35% in assay [2] (at 50.0 µM). Also, the growth inhibition was -61% in assay [3] (setting [7]); -79% in assay [3] (setting [8]); 10.6% in assay [3] (at 50.0 µM); -58% in assay [4] (setting [7]); -53% in assay [4] (setting [8]); 16.1% in assay [4] (at 50.0 µM). For the same compound, the growth inhibition in assay [5] (setting [7]) was -67%; in assay [5] (setting [8]), -74%; in assay [5] (at 50.0 µM), 7.2%; in assay [6] (setting [7]), -145%; in assay [6] (setting [8]), -105%; in assay [6] (at 50.0 µM), -3.35%.
